These results are taken from PMC11006913.

HOXC9 (Homo sapiens, UniProt P31274 178-260), sequence (P31274 178-260): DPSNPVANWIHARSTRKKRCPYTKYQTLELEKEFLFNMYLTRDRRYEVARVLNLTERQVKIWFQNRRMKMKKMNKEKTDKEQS

The target of the first test is HOXC9 (Homo sapiens, UniProt P31274 178-260, K195R). As to the kind of experiment: PBM; 200 nM protein, PBS. As to conditions: dsDNA, one strand shown.
HOXC9 (Homo sapiens, UniProt P31274 178-260, K195R), sequence (P31274 178-260 K195R): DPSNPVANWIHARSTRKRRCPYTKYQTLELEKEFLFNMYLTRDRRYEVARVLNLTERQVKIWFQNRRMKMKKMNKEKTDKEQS
For TGATTGCA, the binding signal was 11.1 upbm affinity estimate (log intensity, higher = more binding, comparable within an allelic series).

As to TTCATAAA, the binding signal is 11.7 upbm affinity estimate (log intensity, higher = more binding, comparable within an allelic series).

Take ACGTTGGG: the binding signal was 9.64 upbm affinity estimate (log intensity, higher = more binding, comparable within an allelic series).

TAAAGTGA: the binding signal was 11.3 upbm affinity estimate (log intensity, higher = more binding, comparable within an allelic series).

As for AGGTGGGG, the binding signal is 9.9 upbm affinity estimate (log intensity, higher = more binding, comparable within an allelic series).

As for AGGGGCTC, the binding signal was 9.39 upbm affinity estimate (log intensity, higher = more binding, comparable within an allelic series).

As to TCCAGGGA, the binding signal was 9.73 upbm affinity estimate (log intensity, higher = more binding, comparable within an allelic series).

Take CCTACTCG: the binding signal was 9.67 upbm affinity estimate (log intensity, higher = more binding, comparable within an allelic series).

In the case of CGGGCCAG, the binding signal is 9.64 upbm affinity estimate (log intensity, higher = more binding, comparable within an allelic series).

As to TCGGGCCA, the binding signal is 9.7 upbm affinity estimate (log intensity, higher = more binding, comparable within an allelic series).

Take CCCCCCTC: the binding signal was 9.44 upbm affinity estimate (log intensity, higher = more binding, comparable within an allelic series).

For the sequence AGATTAAA, the binding signal is 11.2 upbm affinity estimate (log intensity, higher = more binding, comparable within an allelic series).

On to ACGATAAA, for which the binding signal was 11.7 upbm affinity estimate (log intensity, higher = more binding, comparable within an allelic series).

For the sequence CTTATAAA, the binding signal is 11.3 upbm affinity estimate (log intensity, higher = more binding, comparable within an allelic series).

In the case of GAGGGTCC, the binding signal was 9.32 upbm affinity estimate (log intensity, higher = more binding, comparable within an allelic series).

Consider GCAGCGCC, for which the binding signal is 9.72 upbm affinity estimate (log intensity, higher = more binding, comparable within an allelic series).

With CCCCCCAC, the binding signal was 9.36 upbm affinity estimate (log intensity, higher = more binding, comparable within an allelic series).

Consider CTATAGAA, for which the binding signal was 11.1 upbm affinity estimate (log intensity, higher = more binding, comparable within an allelic series).

In the case of CACGCGGG, the binding signal was 9.44 upbm affinity estimate (log intensity, higher = more binding, comparable within an allelic series).

With CCGGGTAC, the binding signal was 9.59 upbm affinity estimate (log intensity, higher = more binding, comparable within an allelic series).

With CTGCCTCC, the binding signal was 9.62 upbm affinity estimate (log intensity, higher = more binding, comparable within an allelic series).

Consider CACAATTA, for which the binding signal was 11.7 upbm affinity estimate (log intensity, higher = more binding, comparable within an allelic series).

In the case of CGGAGCCC, the binding signal is 9.46 upbm affinity estimate (log intensity, higher = more binding, comparable within an allelic series).

Turning to AGCCGTGG, the binding signal is 9.64 upbm affinity estimate (log intensity, higher = more binding, comparable within an allelic series).

For the sequence CTGCATAA, the binding signal is 11.2 upbm affinity estimate (log intensity, higher = more binding, comparable within an allelic series).

As to CCTCTCCA, the binding signal was 9.58 upbm affinity estimate (log intensity, higher = more binding, comparable within an allelic series).

For CCTGCCGC, the binding signal was 9.4 upbm affinity estimate (log intensity, higher = more binding, comparable within an allelic series).

As to GCGTCGCC, the binding signal was 9.69 upbm affinity estimate (log intensity, higher = more binding, comparable within an allelic series).

Regarding ATTTAATA, the binding signal is 12.4 upbm affinity estimate (log intensity, higher = more binding, comparable within an allelic series).

Regarding CCCTGCGG, the binding signal was 9.55 upbm affinity estimate (log intensity, higher = more binding, comparable within an allelic series).

With CCTCCCAG, the binding signal is 9.59 upbm affinity estimate (log intensity, higher = more binding, comparable within an allelic series).

Turning to ATCTTTAA, the binding signal was 11.4 upbm affinity estimate (log intensity, higher = more binding, comparable within an allelic series).

Take ATTTGTTC: the binding signal is 11 upbm affinity estimate (log intensity, higher = more binding, comparable within an allelic series).

Consider CGTTAAAG, for which the binding signal was 11.3 upbm affinity estimate (log intensity, higher = more binding, comparable within an allelic series).

For the sequence CTCCACGC, the binding signal is 9.69 upbm affinity estimate (log intensity, higher = more binding, comparable within an allelic series).

Regarding CCCAGGTC, the binding signal is 9.66 upbm affinity estimate (log intensity, higher = more binding, comparable within an allelic series).

CGCGGGAG: the binding signal was 9.47 upbm affinity estimate (log intensity, higher = more binding, comparable within an allelic series).

On to GGAGAACC, for which the binding signal is 9.48 upbm affinity estimate (log intensity, higher = more binding, comparable within an allelic series).

For AGTAATAA, the binding signal was 12.3 upbm affinity estimate (log intensity, higher = more binding, comparable within an allelic series).

A further test deals with HOXA2 (Homo sapiens, UniProt O43364 129-215, R185T). The experiment in a line: PBM; 200 nM protein, PBS. As to conditions: dsDNA, one strand shown.
HOXA2, sequence (O43364 129-215 R185T): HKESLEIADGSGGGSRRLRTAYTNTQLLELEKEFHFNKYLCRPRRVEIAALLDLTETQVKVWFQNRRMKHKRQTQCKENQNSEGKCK
AGGTGGGG: the binding signal was 7.38 upbm affinity estimate (log intensity, higher = more binding, comparable within an allelic series).

In the case of CACGCGGG, the binding signal was 7.04 upbm affinity estimate (log intensity, higher = more binding, comparable within an allelic series).

CGGAGCCC: the binding signal is 7.2 upbm affinity estimate (log intensity, higher = more binding, comparable within an allelic series).

In the case of CCTGCCGC, the binding signal is 6.91 upbm affinity estimate (log intensity, higher = more binding, comparable within an allelic series).

As to CCCTGCGG, the binding signal was 7.02 upbm affinity estimate (log intensity, higher = more binding, comparable within an allelic series).

Consider ATTTGTTC, for which the binding signal is 9.37 upbm affinity estimate (log intensity, higher = more binding, comparable within an allelic series).

For a further test, the target named is T1, NKX2-6 (Homo sapiens, UniProt A6NCS4 118-204, R150C).
T1 sequence: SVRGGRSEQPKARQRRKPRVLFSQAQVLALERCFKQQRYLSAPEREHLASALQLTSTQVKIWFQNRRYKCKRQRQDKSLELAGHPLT
The experiment in a line: PBM; 200 nM protein, PBS. As to conditions: dsDNA, one strand shown.
ACGTTGGG: the binding signal was 9.44 upbm affinity estimate (log intensity, higher = more binding, comparable within an allelic series).

Turning to TCCAGGGA, the binding signal was 9.47 upbm affinity estimate (log intensity, higher = more binding, comparable within an allelic series).

As for CCGGGTAC, the binding signal was 9.58 upbm affinity estimate (log intensity, higher = more binding, comparable within an allelic series).

Another test has as its target HOXC9 (Homo sapiens, UniProt P31274 178-260). As to the kind of experiment: PBM; 200 nM protein, PBS. The conditions noted are these: dsDNA, one strand shown.
For TGATTGCA, the binding signal is 11 upbm affinity estimate (log intensity, higher = more binding, comparable within an allelic series).

For the sequence TTCATAAA, the binding signal was 11.7 upbm affinity estimate (log intensity, higher = more binding, comparable within an allelic series).

As to ACGTTGGG, the binding signal is 9.65 upbm affinity estimate (log intensity, higher = more binding, comparable within an allelic series).

TAAAGTGA: the binding signal is 11.4 upbm affinity estimate (log intensity, higher = more binding, comparable within an allelic series).

With AGGTGGGG, the binding signal is 9.9 upbm affinity estimate (log intensity, higher = more binding, comparable within an allelic series).

Take AGGGGCTC: the binding signal is 9.62 upbm affinity estimate (log intensity, higher = more binding, comparable within an allelic series).

On to TCCAGGGA, for which the binding signal is 9.67 upbm affinity estimate (log intensity, higher = more binding, comparable within an allelic series).

Turning to CCTACTCG, the binding signal was 9.65 upbm affinity estimate (log intensity, higher = more binding, comparable within an allelic series).

For CGGGCCAG, the binding signal was 9.85 upbm affinity estimate (log intensity, higher = more binding, comparable within an allelic series).

With TCGGGCCA, the binding signal was 9.78 upbm affinity estimate (log intensity, higher = more binding, comparable within an allelic series).

Turning to CCCCCCTC, the binding signal is 9.34 upbm affinity estimate (log intensity, higher = more binding, comparable within an allelic series).

Regarding AGATTAAA, the binding signal was 11.1 upbm affinity estimate (log intensity, higher = more binding, comparable within an allelic series).

Regarding ACGATAAA, the binding signal is 11.8 upbm affinity estimate (log intensity, higher = more binding, comparable within an allelic series).

For the sequence CTTATAAA, the binding signal is 11.2 upbm affinity estimate (log intensity, higher = more binding, comparable within an allelic series).

On to GAGGGTCC, for which the binding signal is 9.31 upbm affinity estimate (log intensity, higher = more binding, comparable within an allelic series).

Turning to GCAGCGCC, the binding signal is 9.88 upbm affinity estimate (log intensity, higher = more binding, comparable within an allelic series).

For the sequence CCCCCCAC, the binding signal is 9.41 upbm affinity estimate (log intensity, higher = more binding, comparable within an allelic series).

Turning to CTATAGAA, the binding signal is 11 upbm affinity estimate (log intensity, higher = more binding, comparable within an allelic series).

With CACGCGGG, the binding signal is 9.53 upbm affinity estimate (log intensity, higher = more binding, comparable within an allelic series).

In the case of CCGGGTAC, the binding signal is 9.74 upbm affinity estimate (log intensity, higher = more binding, comparable within an allelic series).

As to CTGCCTCC, the binding signal was 9.69 upbm affinity estimate (log intensity, higher = more binding, comparable within an allelic series).

Turning to CACAATTA, the binding signal is 11.7 upbm affinity estimate (log intensity, higher = more binding, comparable within an allelic series).

As to CGGAGCCC, the binding signal was 9.37 upbm affinity estimate (log intensity, higher = more binding, comparable within an allelic series).

As for AGCCGTGG, the binding signal was 9.68 upbm affinity estimate (log intensity, higher = more binding, comparable within an allelic series).

For CTGCATAA, the binding signal was 11.1 upbm affinity estimate (log intensity, higher = more binding, comparable within an allelic series).

Take CCTCTCCA: the binding signal was 9.63 upbm affinity estimate (log intensity, higher = more binding, comparable within an allelic series).

In the case of CCTGCCGC, the binding signal was 9.49 upbm affinity estimate (log intensity, higher = more binding, comparable within an allelic series).

Consider GCGTCGCC, for which the binding signal was 9.74 upbm affinity estimate (log intensity, higher = more binding, comparable within an allelic series).

In the case of ATTTAATA, the binding signal is 12.5 upbm affinity estimate (log intensity, higher = more binding, comparable within an allelic series).

As for CCCTGCGG, the binding signal was 9.73 upbm affinity estimate (log intensity, higher = more binding, comparable within an allelic series).

CCTCCCAG: the binding signal is 9.7 upbm affinity estimate (log intensity, higher = more binding, comparable within an allelic series).

Consider ATCTTTAA, for which the binding signal was 11.3 upbm affinity estimate (log intensity, higher = more binding, comparable within an allelic series).

Consider ATTTGTTC, for which the binding signal is 10.9 upbm affinity estimate (log intensity, higher = more binding, comparable within an allelic series).

CGTTAAAG: the binding signal is 11.4 upbm affinity estimate (log intensity, higher = more binding, comparable within an allelic series).

In the case of CTCCACGC, the binding signal is 9.61 upbm affinity estimate (log intensity, higher = more binding, comparable within an allelic series).

As for CCCAGGTC, the binding signal is 9.74 upbm affinity estimate (log intensity, higher = more binding, comparable within an allelic series).

CGCGGGAG: the binding signal is 9.59 upbm affinity estimate (log intensity, higher = more binding, comparable within an allelic series).

As for GGAGAACC, the binding signal is 9.62 upbm affinity estimate (log intensity, higher = more binding, comparable within an allelic series).

For the sequence AGTAATAA, the binding signal was 12.3 upbm affinity estimate (log intensity, higher = more binding, comparable within an allelic series).
